Source: PubChem BioAssay (EPA / NIEHS)
Inconclusive results are not listed. Active and inactive are the calls of the source. Rule for the calls, unless noted: active = hit-call score of the fitted dose curve at least 0.9, where 1 is the maximum; inactive = score below 0.9.

Key:
[1] = target: Hepatocyte nuclear factor 4-alpha (Homo sapiens) (UniProt P41235); experiment: ATG_HNF4a_TRANS: Attagene TRANS-FACTORIAL HepG2 Assay for human Hepatocyte Nuclear Factor 4 alpha (HNF4a) (AID 2282982; active = hit-call score of the fitted dose curve at least 0.9, where 1 is the maximum); conditions: HepG2 HNF4a transactivation reporter, mRNA readout
Summary of the method: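 Readout is fluorescent reporter-transcript fragments resolved by capillary electrophoresis after RT-PCR from HepG2 cells dosed for 24 h. Cells carried transfected GAL4-UAS reporter constructs measuring exogenous NR-GAL4 chimera activity; DMSO served as baseline.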

[2] = ATG_M_06_TRANS: Attagene TRANS-FACTORIAL HepG2 Assay for M06 Transcription Factor (Internal Marker) (AID 2282983; active = hit-call score of the fitted dose curve at least 0.9, where 1 is the maximum;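 note: reporter transcript level by RT-PCR then capillary electrophoresis fluorescence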); conditions: HepG2 Attagene TRANS M06 internal marker reporter
Summary of the method: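 HepG2 cells transiently transfected with GAL4-UAS multiple reporter units, dosed 24 h. Reporter RNA reverse-transcribed, PCR-amplified, 6-FAM-labeled, HpaI-digested and quantified by capillary electrophoresis; this internal-marker signal fitted upward relative to DMSO.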

[3] = ATG_M_32_TRANS: Attagene TRANS-FACTORIAL HepG2 Assay for M32 Transcription Factor (Internal Marker) (AID 2282984; active = hit-call score of the fitted dose curve at least 0.9, where 1 is the maximum;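 note: transcript level of a background control reporter unit measured by RT-PCR and capillary electrophoresis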); conditions: HepG2 Attagene TRANS M32 internal marker reporter
Summary of the method: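 Measures reporter mRNA induction in human HepG2 liver cells after 24 h chemical treatment. Transcripts from transiently transfected GAL4-UAS reporter units are amplified, fluorescently labelled and sized by capillary electrophoresis; gain of signal relative to DMSO.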

[4] = target: Transcriptional activator Myb (Homo sapiens) (UniProt P10242); experiment: ATG_Myb_CIS: Attagene CIS-FACTORIAL HepG2 Assay for human Myeloblastosis (Myb) Proto-Oncogene Transcription Factor (AID 2282986); conditions: HepG2 Attagene CIS-FACTORIAL Myb reporter transcription; actives raise or lower the signal
Summary of the method: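 Endogenous transcription factor activity at a Myb-responsive cis element is reported in human liver HepG2 cells after 24 h chemical treatment. Reporter mRNA is detected by RT-PCR and capillary electrophoresis fluorescence, with DMSO as baseline.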

[5] = target: Myc proto-oncogene protein (Homo sapiens) (UniProt P01106); experiment: ATG_Myc_CIS: Attagene CIS-FACTORIAL HepG2 Assay for human Myelocytomatosis (Myc) Proto-Oncogene Transcription Factor (AID 2282990); conditions: HepG2, Attagene cis-reporter transcription factor activity; actives raise or lower the signal
Summary of the method: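 HepG2, transient MRTU transfection (cis promoters, endogenous TFs); 24 h dosing; TriZol RNA → oligo(dT) RT → PCR → 6-FAM primer extension → HpaI cut → CE. Bidirectional fit vs DMSO.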

[6] = ATG_NF_kB_CIS: Attagene CIS-FACTORIAL HepG2 Assay for human Nuclear Factor Kappa B (NF-kB) (AID 2282991); conditions: HepG2 Attagene cis-factorial NF-kB reporter mRNA; actives raise or lower the signal
Summary of the method: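 Multiplexed cis-reporter assay in transiently transfected HepG2. 24 h treatment; RNA isolated, RT-PCR, labelled fragments resolved by CE. DMSO baseline.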

[7] = ATG_NRF2_ARE_CIS: Attagene CIS-FACTORIAL HepG2 Assay for human Nuclear Factor Erythroid 2 Related Factor 2 (NFR2) response to Antioxidant Response Elements (ARE) (AID 2282992); conditions: HepG2 Attagene ARE/NRF2 reporter, transcription factor activity; actives raise or lower the signal;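 for AC50: reporter mRNA level measured by RT-PCR and capillary electrophoresis fluorescence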
Summary of the method: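 HepG2 cells transiently transfected with multiplexed cis-element reporter constructs, 24 h after chemical dosing; reporter mRNA quantified by RT-PCR, fluorescent primer extension, HpaI digestion and capillary electrophoresis. Bidirectional fit relative to DMSO.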

[8] = ATG_Oct_MLP_CIS: Attagene CIS-FACTORIAL HepG2 Assay for human Octamer-Binding Transcription Factor (Oct) (AID 2282993); conditions: HepG2 Attagene cis-factorial Oct reporter, mRNA; actives raise or lower the signal
Summary of the method: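 Transfected HepG2 cells, 24 h treatment. Reporter mRNA quantified by RT-PCR–capillary electrophoresis; bidirectional fitting against DMSO.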

[9] = target: Cellular tumor antigen p53 (Homo sapiens) (UniProt P04637); experiment: ATG_p53_CIS: Attagene CIS-FACTORIAL HepG2 Assay for human p53 Transcription Factor (AID 2282994); conditions: HepG2 p53 cis-element reporter, Attagene mRNA; actives raise or lower the signal
Summary of the method: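 HepG2 cells transiently transfected with cis-regulated multiple reporter transcription units, dosed 24 h. Reporter mRNA measured by RT-PCR, 6-FAM primer extension, HpaI digestion and capillary electrophoresis; bidirectional fit relative to DMSO.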

[10] = BSK_3C_TissueFactor: BioMAP Diversity Plus: 3C Assay for Tissue Factor Biomarker Activity (AID 2282997); conditions: BioMAP 3C HUVEC, tissue factor biomarker readout; actives raise or lower the signal
Summary of the method: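 HUVEC were treated 24 h, then surface tissue factor measured by ELISA and fitted bidirectionally against DMSO. Parallel SRB total-protein staining assessed overt cytotoxicity at the same time point.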

[11] = BSK_3C_VCAM1: BioMAP Diversity Plus: 3C Assay for Vascular cell adhesion molecule 1 (VCAM1) Biomarker Activity (AID 2282999); conditions: BioMAP 3C HUVEC, VCAM1 ELISA, cytokine-stimulated; actives raise or lower the signal
Summary of the method: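 Endothelial cells from human umbilical vein are treated with test chemical. At 24 h, VCAM-1 is measured by ELISA, and responses in either direction are fitted relative to DMSO.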

[12] = BSK_4H_Eotaxin3: BioMAP Diversity Plus: 4H Assay for Eotaxin 3 Biomarker Activity (AID 2283000); conditions: primary human endothelial cells (HUVEC); actives raise or lower the signal
Summary of the method: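 Eotaxin-3 (CCL26) levels were measured by ELISA in HUVEC primary cultures 24 h post-dosing. Gain or loss of signal was fitted in both directions, with DMSO serving as baseline and negative control.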

[13] = target: human Peroxisome Proliferator-activated Receptor alpha (PPARa), PPARA (gene 5465) (UniProt Q07869); experiment: ATG_PPARa_TRANS: Attagene TRANS-FACTORIAL HepG2 Assay for human Peroxisome Proliferator-activated Receptor alpha (PPARa) (AID 2283001; active = hit-call score of the fitted dose curve at least 0.9, where 1 is the maximum)
Summary of the method: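 Read-out is fluorescence of reporter cDNA fragments resolved by capillary electrophoresis after RT-PCR. Human HepG2 liver cells carried transfected PPARa-Gal4 chimera and GAL4-UAS reporter units, treated 24 h; activity scored as increase over DMSO.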

[14] = BSK_3C_uPAR: BioMAP Diversity Plus: 3C Assay for Urokinase-type plasminogen activator receptor (uPAR) Biomarker Activity (AID 2282998); conditions: BioMAP 3C HUVEC, uPAR biomarker ELISA; actives raise or lower the signal
Summary of the method: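 Readout: ELISA for surface uPAR. System: human umbilical vein endothelial primary cells, 24 h after chemical exposure. Analysis: bidirectional fit, DMSO baseline.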

[15] = target: Nuclear receptor subfamily 4 group A member 2 (Homo sapiens) (UniProt P43354); experiment: ATG_NURR1_TRANS: Attagene TRANS-FACTORIAL HepG2 Assay for human Nuclear Receptor Related Protein 1 (NURR1) (AID 2282985; active = hit-call score of the fitted dose curve at least 0.9, where 1 is the maximum); conditions: HepG2 Attagene TRANS reporter, mRNA readout
Summary of the method: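 Transient transfection of HepG2, human liver cells, with multiple GAL4-UAS reporter transcription units. Cells dosed 24 h, RNA isolated, reverse-transcribed, PCR-amplified, FAM-labelled, HpaI-digested, sized by capillary electrophoresis. DMSO served as negative control.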

[16] = target: Nuclear respiratory factor 1 (Homo sapiens) (UniProt Q16656); experiment: ATG_NRF1_CIS: Attagene CIS-FACTORIAL HepG2 Assay for human Nuclear Respiratory Factor 1 (NRF1) Orphan Gene (AID 2282987); conditions: HepG2 NRF1 cis-element reporter, Attagene multiplex; actives raise or lower the signal
Summary of the method: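 Human hepatoma HepG2 cells carrying transfected promoter-regulated reporter units were incubated with test chemicals for 24 h. Reporter transcripts were measured by RT-PCR plus capillary electrophoresis, and endpoints derived by bidirectional fitting with DMSO as baseline.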

[17] = ATG_NFI_CIS: Attagene CIS-FACTORIAL HepG2 Assay for human Nuclear Factor I (NFI) (AID 2282989); conditions: HepG2 cis-regulatory reporter, NFI response element transcription; actives raise or lower the signal
Summary of the method: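 Reporter transcription driven by endogenous transcription factors in HepG2 cells; 24 h treatment. Quantitation by labelled RT-PCR fragments on capillary electrophoresis, gain- or loss-of-signal relative to DMSO.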

[18] = target: Oxysterols receptor LXR-beta (Homo sapiens) (UniProt P55055); experiment: ATG_LXRb_TRANS: Attagene TRANS-FACTORIAL HepG2 Assay for human Liver X Receptor beta (LXRb) (AID 2282981; active = hit-call score of the fitted dose curve at least 0.9, where 1 is the maximum); conditions: HepG2 Attagene TRANS GAL4-LXRb reporter, mRNA
Summary of the method: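 Transient transfection HepG2 (multiplexed RTUs, GAL4-UAS); NR-Gal4 chimera; 24 h exposure; RNA → RT-PCR → 6-FAM primer extension → HpaI → CE; increase vs DMSO.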

[19] = target: Oxysterols receptor LXR-alpha (Homo sapiens) (UniProt Q13133); experiment: ATG_LXRa_TRANS: Attagene TRANS-FACTORIAL HepG2 Assay for human Liver X Receptor alpha (LXRa) (AID 2282980; active = hit-call score of the fitted dose curve at least 0.9, where 1 is the maximum); conditions: HepG2 Attagene TRANS reporter, LXRa transactivation
Summary of the method: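 HepG2 cells transiently transfected with GAL4-UAS reporter units for chimeric NR-Gal4 proteins, exposed to chemicals for 24 h. Reporter mRNA quantified by RT-PCR and capillary electrophoresis; gain of signal fitted relative to DMSO.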

Measured: AC50

human Peroxisome Proliferator-activated Receptor alpha (PPARa), PPARA (gene 5465), sequence (Q07869 whole entry, looked up, the tested form may be a part): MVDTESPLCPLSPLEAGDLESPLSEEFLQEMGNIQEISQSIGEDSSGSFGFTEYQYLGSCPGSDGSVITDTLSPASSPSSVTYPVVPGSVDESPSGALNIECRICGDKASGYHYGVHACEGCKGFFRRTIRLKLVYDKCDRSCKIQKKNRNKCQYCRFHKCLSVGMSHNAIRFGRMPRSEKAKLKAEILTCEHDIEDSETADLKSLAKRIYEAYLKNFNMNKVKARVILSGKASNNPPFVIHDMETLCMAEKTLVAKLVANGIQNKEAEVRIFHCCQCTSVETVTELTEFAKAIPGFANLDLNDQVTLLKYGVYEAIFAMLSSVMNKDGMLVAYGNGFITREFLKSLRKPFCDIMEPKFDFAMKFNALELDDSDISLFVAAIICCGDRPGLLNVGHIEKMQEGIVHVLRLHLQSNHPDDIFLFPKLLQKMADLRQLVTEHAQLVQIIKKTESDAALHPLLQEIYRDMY
Hepatocyte nuclear factor 4-alpha (Homo sapiens), sequence (P41235 whole entry, looked up, the tested form may be a part): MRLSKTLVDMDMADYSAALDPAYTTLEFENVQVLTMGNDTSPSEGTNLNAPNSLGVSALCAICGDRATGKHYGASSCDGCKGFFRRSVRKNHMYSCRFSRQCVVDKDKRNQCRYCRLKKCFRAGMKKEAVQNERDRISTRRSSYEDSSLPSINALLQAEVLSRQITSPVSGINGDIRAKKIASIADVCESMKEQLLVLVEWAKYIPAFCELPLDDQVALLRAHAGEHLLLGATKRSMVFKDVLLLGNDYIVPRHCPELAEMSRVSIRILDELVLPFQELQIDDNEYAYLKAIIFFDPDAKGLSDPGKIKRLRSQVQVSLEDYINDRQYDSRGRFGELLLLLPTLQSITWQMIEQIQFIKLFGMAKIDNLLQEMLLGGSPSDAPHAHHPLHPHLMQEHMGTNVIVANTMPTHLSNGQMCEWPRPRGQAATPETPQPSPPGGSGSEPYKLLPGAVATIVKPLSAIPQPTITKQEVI
Transcriptional activator Myb (Homo sapiens), sequence (P10242 whole entry, looked up): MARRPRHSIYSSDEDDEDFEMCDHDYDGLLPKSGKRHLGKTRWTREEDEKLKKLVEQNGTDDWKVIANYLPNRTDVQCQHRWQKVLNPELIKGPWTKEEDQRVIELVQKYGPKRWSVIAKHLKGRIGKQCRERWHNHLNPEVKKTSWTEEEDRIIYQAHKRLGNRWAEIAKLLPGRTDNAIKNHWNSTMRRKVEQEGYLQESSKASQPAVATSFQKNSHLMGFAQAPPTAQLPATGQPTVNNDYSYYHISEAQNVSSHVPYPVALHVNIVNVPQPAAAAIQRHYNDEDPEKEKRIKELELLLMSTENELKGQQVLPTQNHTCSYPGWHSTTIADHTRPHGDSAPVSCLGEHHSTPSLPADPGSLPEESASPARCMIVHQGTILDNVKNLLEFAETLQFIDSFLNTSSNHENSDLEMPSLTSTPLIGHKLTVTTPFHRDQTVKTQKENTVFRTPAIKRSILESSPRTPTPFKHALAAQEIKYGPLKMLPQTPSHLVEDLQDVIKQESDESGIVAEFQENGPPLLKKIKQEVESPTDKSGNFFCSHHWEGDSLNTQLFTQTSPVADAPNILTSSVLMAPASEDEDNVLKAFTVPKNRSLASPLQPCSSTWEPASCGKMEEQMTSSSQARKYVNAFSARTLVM
Nuclear receptor subfamily 4 group A member 2 (Homo sapiens), sequence (P43354 whole entry, looked up, the tested form may be a part): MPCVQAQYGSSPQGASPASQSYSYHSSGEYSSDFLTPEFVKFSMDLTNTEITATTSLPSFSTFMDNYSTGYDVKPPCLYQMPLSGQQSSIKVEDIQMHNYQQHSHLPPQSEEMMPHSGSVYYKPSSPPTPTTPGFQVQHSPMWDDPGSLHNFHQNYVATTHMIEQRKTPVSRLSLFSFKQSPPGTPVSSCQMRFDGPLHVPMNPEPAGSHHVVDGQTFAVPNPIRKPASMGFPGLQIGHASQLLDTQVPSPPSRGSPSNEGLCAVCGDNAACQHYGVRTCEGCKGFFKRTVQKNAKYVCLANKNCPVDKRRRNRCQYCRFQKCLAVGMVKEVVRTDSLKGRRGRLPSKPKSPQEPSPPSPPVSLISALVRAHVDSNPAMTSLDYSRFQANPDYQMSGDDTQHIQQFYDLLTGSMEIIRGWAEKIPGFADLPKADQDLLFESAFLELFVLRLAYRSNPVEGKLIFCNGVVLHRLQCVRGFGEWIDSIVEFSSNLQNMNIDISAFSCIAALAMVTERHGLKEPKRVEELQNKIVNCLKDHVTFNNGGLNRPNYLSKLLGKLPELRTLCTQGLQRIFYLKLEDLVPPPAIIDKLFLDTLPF
Nuclear respiratory factor 1 (Homo sapiens), sequence (Q16656 whole entry, looked up): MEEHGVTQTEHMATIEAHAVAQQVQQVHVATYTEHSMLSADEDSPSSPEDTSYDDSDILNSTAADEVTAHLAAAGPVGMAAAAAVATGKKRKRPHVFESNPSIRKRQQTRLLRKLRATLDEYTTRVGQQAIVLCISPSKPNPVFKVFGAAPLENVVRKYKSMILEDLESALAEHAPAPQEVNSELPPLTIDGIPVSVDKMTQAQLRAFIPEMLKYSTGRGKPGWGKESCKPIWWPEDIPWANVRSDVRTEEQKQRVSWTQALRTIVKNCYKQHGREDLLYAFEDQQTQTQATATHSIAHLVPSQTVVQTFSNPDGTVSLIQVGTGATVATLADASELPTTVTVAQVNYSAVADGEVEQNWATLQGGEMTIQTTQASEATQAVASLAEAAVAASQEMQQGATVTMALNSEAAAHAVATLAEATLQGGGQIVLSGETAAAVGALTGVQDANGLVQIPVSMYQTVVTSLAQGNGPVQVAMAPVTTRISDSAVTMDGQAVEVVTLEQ
Cellular tumor antigen p53 (Homo sapiens), sequence (P04637 whole entry, looked up): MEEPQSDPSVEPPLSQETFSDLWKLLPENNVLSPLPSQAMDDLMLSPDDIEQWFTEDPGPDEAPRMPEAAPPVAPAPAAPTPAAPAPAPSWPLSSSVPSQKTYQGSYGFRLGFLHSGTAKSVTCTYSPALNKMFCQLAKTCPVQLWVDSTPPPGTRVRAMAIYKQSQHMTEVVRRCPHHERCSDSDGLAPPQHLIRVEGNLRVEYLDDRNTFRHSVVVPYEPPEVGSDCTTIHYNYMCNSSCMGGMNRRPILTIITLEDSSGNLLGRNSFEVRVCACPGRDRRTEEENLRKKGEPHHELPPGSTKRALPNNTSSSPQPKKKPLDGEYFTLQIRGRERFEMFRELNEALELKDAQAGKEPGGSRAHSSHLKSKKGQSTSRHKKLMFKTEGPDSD
Myc proto-oncogene protein (Homo sapiens), sequence (P01106 whole entry, looked up): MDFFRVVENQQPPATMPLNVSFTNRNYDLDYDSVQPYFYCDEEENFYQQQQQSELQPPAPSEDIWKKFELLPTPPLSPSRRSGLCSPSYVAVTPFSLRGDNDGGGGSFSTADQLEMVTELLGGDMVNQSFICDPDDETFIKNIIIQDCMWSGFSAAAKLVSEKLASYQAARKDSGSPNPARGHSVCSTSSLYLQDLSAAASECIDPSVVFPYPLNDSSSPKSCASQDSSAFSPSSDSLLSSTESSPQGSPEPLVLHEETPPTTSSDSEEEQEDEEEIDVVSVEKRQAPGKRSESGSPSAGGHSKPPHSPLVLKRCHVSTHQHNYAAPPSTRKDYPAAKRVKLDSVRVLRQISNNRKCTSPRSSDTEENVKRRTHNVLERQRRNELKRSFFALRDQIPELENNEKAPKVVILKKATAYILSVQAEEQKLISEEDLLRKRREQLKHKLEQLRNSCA
Oxysterols receptor LXR-alpha (Homo sapiens), sequence (Q13133 whole entry, looked up, the tested form may be a part): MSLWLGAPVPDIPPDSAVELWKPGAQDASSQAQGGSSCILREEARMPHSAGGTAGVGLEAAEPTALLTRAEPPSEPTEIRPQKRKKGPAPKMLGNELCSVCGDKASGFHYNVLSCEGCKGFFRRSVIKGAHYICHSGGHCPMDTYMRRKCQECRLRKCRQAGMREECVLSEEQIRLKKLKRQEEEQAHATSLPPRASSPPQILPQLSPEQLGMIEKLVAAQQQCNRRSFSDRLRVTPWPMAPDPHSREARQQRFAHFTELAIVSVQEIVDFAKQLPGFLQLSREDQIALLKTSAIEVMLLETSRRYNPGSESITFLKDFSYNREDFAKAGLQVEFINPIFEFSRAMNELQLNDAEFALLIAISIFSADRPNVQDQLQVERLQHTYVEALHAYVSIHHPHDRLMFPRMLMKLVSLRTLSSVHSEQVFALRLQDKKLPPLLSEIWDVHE
Oxysterols receptor LXR-beta (Homo sapiens), sequence (P55055 whole entry, looked up, the tested form may be a part): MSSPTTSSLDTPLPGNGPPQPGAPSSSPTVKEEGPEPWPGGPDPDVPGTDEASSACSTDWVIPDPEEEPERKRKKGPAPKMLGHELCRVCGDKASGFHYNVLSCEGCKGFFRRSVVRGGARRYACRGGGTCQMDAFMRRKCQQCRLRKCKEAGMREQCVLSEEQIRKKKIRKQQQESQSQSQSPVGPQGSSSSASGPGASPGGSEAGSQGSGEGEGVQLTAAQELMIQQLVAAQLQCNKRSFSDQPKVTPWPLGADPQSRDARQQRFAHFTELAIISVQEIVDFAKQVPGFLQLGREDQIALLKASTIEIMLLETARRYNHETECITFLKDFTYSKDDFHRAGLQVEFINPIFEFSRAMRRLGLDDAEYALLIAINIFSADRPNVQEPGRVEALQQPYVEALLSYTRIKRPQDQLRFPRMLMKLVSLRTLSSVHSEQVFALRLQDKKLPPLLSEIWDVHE

O=C(O)C=CC(F)(C(F)(F)F)C(F)(F)F
not listed: [14] | [15] | [16] | [17] | [18] | [19]
inactive: all other assays above

O=P(OCC(Br)CBr)(OCC(Br)CBr)OCC(Br)CBr (stereo not given)
active: [7] 23.4 µM | [14] 17.4 µM | [11] 17.4 µM
inactive: [2] | [4] | [5] | [6] | [8] | [9] | [10] | [12]

C=C(C)C(=O)OCC1CO1 (stereo not given)
active: [7] 42.9 µM
not listed: [10] | [11] | [12] | [13] | [14] | [18] | [19]
inactive: all other assays above

CCCCOCC1CO1 (stereo not given)
inactive: [1] | [15] | [4] | [17] | [5] | [7] | [8] | [9] | [13]

O=[N+]([O-])c1ccccc1
not listed: [1] | [3] | [13] | [15] | [16] | [18] | [19]
inactive: all other assays above

CCOC(=O)c1ccccc1C(=O)OCC
not listed: [3] | [18] | [19]
inactive: all other assays above

Nc1ccc2ccccc2c1
active: [12] 9.1 µM
not listed: [1] | [6] | [14] | [15] | [16] | [17] | [19]
inactive: all other assays above

Nc1ccc(Cl)cc1
not listed: [1] | [6] | [13] | [17] | [18]
inactive: all other assays above

Nc1cc2c3c(c1)C(c1ccccc1)=N[C@@H](NC(=O)c1cccnc1)C(=O)N3CC2
active: [8] 52.9 µM
not listed: [9] | [14] | [16] | [18] | [19]
inactive: all other assays above

CCCCN(CC)C(=O)SCCC
inactive: [1] | [3] | [4] | [16] | [5] | [6] | [7] | [8] | [9]

[N-]=[N+]=[N-]
active: [5] 100 µM
not listed: [1] | [3] | [16] | [18] | [19]
inactive: all other assays above

Nc1ccc(Sc2ccc(N)cc2)cc1
active: [7] 50.4 µM
inactive: [1] | [3] | [15] | [4] | [16] | [17] | [5] | [8]

O=c1[nH]c2ccccc2c(=O)o1
not listed: [1] | [3] | [10] | [11] | [12] | [14] | [18]
inactive: all other assays above

CCCN(CCC)c1c([N+](=O)[O-])cc(C(C)C)cc1[N+](=O)[O-]
active: [7] 38.4 µM | [14] 33.7 µM | [11] 25.8 µM | [12] 32.1 µM
not listed: [1] | [2] | [3] | [6] | [18] | [19]
inactive: all other assays above
